# HCV inhibitor – HCV inhibition; Huh7.5.1 HCVcc-Cre infection, luciferase reporter, 44 h; AID 651820; 3.4% of 340,000 active; Potency, µM (titrated, usually from 41.8 µM), for the others: at the top dose activity change, negative = inhibition, usual class: inhibitors
#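 Seed cells (1,000/well) for 4 h; treat with compound and infect with HCVcc-Cre, moi about 0.5. Incubate 44 h, then detect luciferase activity.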
# FMDV inh – antivirals against foot and mouth disease virus; FMDV antiviral cell-based qHTS; Potency, µM (doses to about 57.9 µM), for the others: at the highest dose activity change, negative = inhibition, most hits filed as inhibitors; 1.2% of 410,000 active; calls by dose curve; tested in HEK293T cells; further: read-out not given here; nearly all actives have a fitted effect of over 45% in size
# Sm TGR inh – inhibitors of Schistosoma mansoni thioredoxin glutathione reductase | 3% of 360,000 active | purified TGR, DTNB reduction, TNB absorbance 405 nm | Potency, µM (highest dose often 114 µM), for inactives: at the highest dose activity change, negative = inhibition, hits mostly inhibitors | AID 485364; further: nearly all actives have a fitted effect of over 60% in size
#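 Kinetic colorimetric format: TGR-catalysed, NADPH-driven DTNB reduction monitored via TNB absorbance. Enzyme dispensed at 20 nM; compound exposure 15 min at room temperature before reaction start.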
# LASV entry inh – blocks Lassa virus binding to or entry into cells; Lassa virus pseudotype entry inhibition, cell reporter; Potency, µM (highest dose often 37.9 µM), for the others: at the top dose activity change, negative = inhibition, usual class: inhibitors; 1.2% of 300,000 active; calls by dose curve; tested in HEK293 cells; further: nearly all actives have a fitted effect of over 50% in size
# RE007 growth inh – less growth of the S. pombe RE007 Vpr strain; S. pombe RE007 Vpr strain, BacTiter-Glo ATP luminescence, 24 h; Potency, µM (series often up to 92.2 µM), for inactives: at the highest dose activity change, negative = less growth, usual class: inhibitors; 0.21% of 360,000 active; active means well fitted falling curve with a large enough effect; inconclusive means small, poorly fitted or top-dose-only effect; inactive means no such curve, though single readings can be large or run the other way; further: nearly all actives have a fitted effect of over 50% in size
#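 Fission yeast RE007 carrying one integrated HIV-1 vpr copy, seeded at OD 0.01 in PMG+AL medium with 23 nL pinned compound. Grown 24 h at 30 degrees; viability read by BacTiter-Glo luminescence after 5 min.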
# Marburg entry inh – Marburg virus entry inhibition; Potency, µM (top dose mostly 37.8 µM), for inactives: at the highest dose activity change, negative = inhibition, hits mostly inhibitors; 1.8% of 300,000 active; Marburg virus pseudotyped entry inhibition, cell reporter; calls by dose curve; tested in HEK293 cells
# * marks the source's active call; other numbers are inactive results; ? = inconclusive; · = not tested or not shown; [ ] = another dose, or the depositor's remark. A selection: hits, their analogues and other compounds. The true share with any hit is near 7.2%. Unless noted, the call rests on the fitted dose curve; in most records, active means well fitted curve in the direction sought with a large enough effect; inconclusive means small, poorly fitted or top-dose-only effect, or another doubt; inactive means no such curve, though single readings can be large; an effect the other way counts as inactive or inconclusive. On the % scale 0 is the no-effect control and ±100 the full control effect; potency means the concentration at half of the fitted maximal effect.
SMILES,HCV inhibitor,FMDV inh,Sm TGR inh,LASV entry inh,RE007 growth inh,Marburg entry inh
CCN1C[C@@]2(COC)C3[C@@H](OC)C4[C@@H]1C3([C@@H]1C[C@@]3(O)[C@H](OC(=O)c5ccccc5)[C@@H]1[C@]4(OC(C)=O)[C@@H](O)[C@@H]3OC)[C@H](OC)C[C@H]2O,·,·,·,·,·,1%
N/C(Cc1ccc(Cl)cc1)=N\OC(=O)c1ccccc1,-1%,-6%,-5%,?,?,13µM*
COc1cccc(C(=O)Nc2cc(NC(=O)c3cccs3)ccc2C)c1OC,10µM*,0%,2%,·,7%,·
Cc1ccc(Nc2c(-c3cc(Br)ccc3F)nc3cc(C)ccn23)cc1,·,-15%,11%,4%[46.1 µM],·,?
O=C(COC(=O)c1ccc(O)cc1O)NC1CCCCCC1,13µM*,-3%,-10%,·,0%,·
O=C(Nc1ccc(O)cc1)c1cccc(Oc2ccc([N+](=O)[O-])cc2)c1,11µM*,-29%,?,?,15%,?
Cc1cc(-c2csc(NC(=O)c3ccc(=O)n(C)n3)n2)c(C)n1CC1CCCO1 (configuration not stated),?,?,35µM*,-5%,-4%,-42%
O=C(c1ccco1)N1CCN(C(=O)c2ccc(-c3ccccc3Cl)o2)CC1,22µM*,3%,-8%,·,-21%,·
O=C(COC(=O)C1CC(=O)N(Cc2ccco2)C1)c1ccc(OC(=O)c2ccccc2)cc1 (configuration not stated),1%,10%,25µM*,7%,8%,?
CCOc1c(Cl)cc(CNc2ccc(N3CCCC3)cc2)cc1OC,-7%,-16%,13µM*,?,-17%,?
COCC1CCCN(Cc2ccc3c(c2)CN(C(=O)c2ccc(-c4ccc(C)o4)cc2)CCO3)C1 (configuration not stated),·,8%,·,·,·,·
CN(C)c1ccc(/C=C2/SC(=O)N(CCN=C3NS(=O)(=O)c4ccccc43)C2=O)cc1,-26%,29%,-1%,-24%,4%,20%
O=C(COc1ccccc1Cl)Nc1ccc(N2CCCC2)cc1,?,-13%,-25%,·,16%,·
COc1cccc(Oc2nnnn2-c2ccccc2)c1,-2%,61%,0%,18%,-17%[3.69 µM],0%
Cc1ccccc1OCc1nc2ccccc2c(=O)n1/N=C/c1cn[nH]c1-c1ccccc1,?,?,1%,10µM*,-2%,16µM*
CCn1nnc2cc(C(=O)Nc3ccc(Cl)cc3C)ccc21,·,4%,-5%,6%[46.1 µM],·,·
COc1ccc2cc(C(=O)NCc3ccc4c(c3)CCN4C(=O)c3ccc(F)cc3)[nH]c2c1,·,10%,3%,-26%[46.1 µM],·,·
CCCNC(=O)C1(C)CCCN(C(=O)C2(c3ccc(Cl)cc3)CCCC2)C1 (configuration not stated),·,-7%,·,·,2%[18.4 µM],·
COc1ccccc1NC(=O)c1c(NC(=O)c2ccco2)sc2c1CCC2,?,·,?,-1%,-3%,-22%
CN(C)S(=O)(=O)c1cccc(NC(=O)CSc2ncnc3ccccc23)c1,7.9µM*,?,-13%,?,-12%,?
COc1cccc(C(NC(C)=O)c2ccc3cccnc3c2O)c1 (configuration not stated),4.5µM*,-18%,-4%,?,-15%,?
CCOc1ccc2c(c1)sc(N)[n+]2Cc1cc(C)cc2cccnc12,?,?,-9%,?,2%,?
COc1ccc(CN(C)[C@H]2C[C@H]3c4[nH]c5ccccc5c4CCN3C[C@H]2[C@H](C)O)cc1,·,-3%,·,·,-5%,·
